# The entries come from a sample that favours hits as a whole.
# miR-122 inh: miR-122 suppressors via Renilla sensor increase, primary screen, cell-based, Huh7 psiCHECK-miR122, Renilla luciferase, single point. 48 h. activation, % at 12.5 µM. hit rate 0.14% among 340,000;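 active means mean activation of 30% or more, with every replicate also reaching 30%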;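 further: 0% = median of neutral control wells and 100% = median of positive control wells; higher luciferase signal means stronger suppression of miR-122 activity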
# Numbers without * were called inactive.
SMILES,miR-122 inh
COCC#Cc1cnc2c(c1)C(=O)N([C@H](C)CO)C[C@@H](C)[C@@H](CN(C)C(=O)Cc1ccccc1)O2,1
CCCNC(=O)N1C[C@H](C)[C@H](OC)CN(C)C(=O)c2cc(NS(=O)(=O)CC)ccc2OC[C@@H]1C,-24
CN(C)c1ccc(/C=C/c2ccc3ccccc3[n+]2C)cc1,49*
COCC#Cc1ccc2c(c1)O[C@H](CN(C)C(=O)COC)[C@@H](C)CN([C@H](C)CO)S2(=O)=O,1
C[C@@H]1CN([C@H](C)CO)C(=O)c2cc(/C=C/c3ccccc3)cnc2O[C@H]1CN(C)C(=O)c1ccncc1,4
CC(C)C#Cc1ccc2c(c1)O[C@H](CN(C)C(=O)NC(C)C)[C@H](C)CN([C@H](C)CO)S2(=O)=O,-7
COc1ccccc1NC(=O)N(C)C[C@H]1Oc2ncc(C#CCC(C)C)cc2C(=O)N([C@H](C)CO)C[C@H]1C,-1
CC(C(=O)OCC(=O)Nc1ncc(Cl)cc1Cl)N1C(=O)c2ccccc2C1=O (stereo not drawn),36*
CCNC(=O)Nc1ccc2c(c1)C(=O)N(C)[C@H]1CC[C@H](CC(=O)Nc3cccc(F)c3)O[C@@H]1CO2,67*
CN1C(=O)c2cc(NC(=O)c3ccc(C(F)(F)F)cc3)ccc2OC[C@@H]2O[C@H](CC(=O)NC3Cc4ccccc4C3)CC[C@H]21,37*
COc1cccc(-c2ccc3c(c2)[C@H]2[C@H](CCN2S(=O)(=O)c2ccccc2C)[C@@H](CO)N3)c1,-97
Cc1ccc(S(=O)(=O)NCC[C@@H]2CC[C@@H](NC(=O)c3cnccn3)[C@H](CO)O2)cc1,-101
Cc1ccc(-c2ccc3c(c2)O[C@H](CN(C)C(=O)CC2CC2)[C@H](C)CN([C@H](C)CO)S3(=O)=O)cc1,40*
C[C@H](CO)N1C[C@H](C)[C@H](CN(C)C(=O)CC2CC2)Oc2cc(C#CCC3CCCC3)ccc2S1(=O)=O,-6
C[C@H](CO)N1C[C@H](C)[C@@H](CN(C)C(=O)CC2CC2)Oc2cc(C#CCC3CCCC3)ccc2S1(=O)=O,-49
O=C(CCCCCCC(=O)Nc1ccccc1)NO,-232
C[C@H](CO)N1C[C@H](C)[C@@H](CN(C)C)Oc2ncc(C#CC3CC3)cc2C1=O,2
Cc1ccc(-c2cnc3c(c2)C(=O)N([C@H](C)CO)C[C@@H](C)[C@H](CN(C)CC2CCCCC2)O3)cc1,32*
CC(C)CC#Cc1ccc2c(c1)O[C@@H](CN(C)C(=O)NC1CCCC1)[C@H](C)CN([C@H](C)CO)S2(=O)=O,-24
C[C@H]1CN([C@@H](C)CO)C(=O)c2cc(C#CCc3ccccc3)cnc2O[C@@H]1CN(C)CC1CCOCC1,5
CC(C)NC(=O)N(C)C[C@H]1Oc2ncc(C3=CCCCC3)cc2C(=O)N([C@H](C)CO)C[C@@H]1C,-6
C[C@H](CO)N1C[C@H](C)[C@@H](CN(C)Cc2ccncc2)Oc2ccc(NC(=O)Nc3cccc4ccccc34)cc2CC1=O,-98
COCC#Cc1ccc2c(c1)O[C@@H](CN(C)C(=O)C1CCOCC1)[C@@H](C)CN([C@@H](C)CO)S2(=O)=O,2
CO[C@@H]1CN(C)C(=O)c2ccc(NC(C)=O)cc2OC[C@@H](C)N(C(=O)c2ccccc2F)C[C@H]1C,35*
CCCNC(=O)N(C)C[C@@H]1Oc2cc(C#Cc3cccc(F)c3)ccc2S(=O)(=O)N([C@@H](C)CO)C[C@@H]1C,-4
SMILES,miR-122 inh
CCC(=O)Nc1ccc2c(c1)C(=O)N(C)C[C@@H](OC)[C@H](C)CN(C(C)=O)[C@H](C)CO2,-4
C[C@@H]1CN([C@@H](C)CO)C(=O)c2cc(-c3ccncc3)cnc2O[C@H]1CN(C)C(=O)c1ccccc1F,1
O=C(COc1ccc(S(=O)(=O)NC2CCCCC2)cc1)Nc1ccc2c(c1)OCCO2,-101
C[C@@H]1CN([C@@H](C)CO)C(=O)c2cc(C#CC3(O)CCCC3)cnc2O[C@H]1CN(C)Cc1ccncc1,-5
C[C@H](CO)N1C[C@H](C)[C@H](CN(C)C(=O)C2CCC2)Oc2cc(-c3ccc(C(=O)N(C)C)cc3)ccc2S1(=O)=O,55*
COc1ccccc1-c1cnc2c(c1)C(=O)N([C@H](C)CO)C[C@H](C)[C@@H](CN(C)CC1CCCC1)O2,3
Cc1ccccc1-c1cnc2c(c1)C(=O)N([C@H](C)CO)C[C@@H](C)[C@@H](CN(C)C(=O)c1ccccc1)O2,5
C[C@@H]1CN([C@H](C)CO)C(=O)c2cc(C#C[C@@H](C)O)cnc2O[C@H]1CN(C)C(=O)CN(C)C,9
COc1ccccc1-c1ccc2c(c1)O[C@H](CN(C)C(C)=O)[C@@H](C)CN([C@H](C)CO)S2(=O)=O,4
C[C@@H]1CN([C@@H](C)CO)S(=O)(=O)c2ccc(C#CC3CC3)cc2O[C@H]1CN(C)Cc1ccccn1,0
C[C@@H]1CN([C@@H](C)CO)C(=O)c2cc(C#Cc3cccnc3)cnc2O[C@H]1CN(C)S(C)(=O)=O,-7
COc1ccc(-c2c(C)nn3c(N)c(-c4ccccc4)cnc23)cc1OC,45*
C[C@@H]1CN([C@@H](C)CO)S(=O)(=O)c2ccc(/C=C/c3ccccc3)cc2O[C@@H]1CN(C)Cc1cccnc1,-5
COc1ccc(-c2cnc3c(c2)C(=O)N([C@@H](C)CO)C[C@@H](C)[C@H](CN(C)Cc2ccccn2)O3)cc1,-4
O=C(COc1cccc2ccccc12)Nc1nc2ccccc2[nH]1,32*
COCC(=O)N(C)C[C@@H]1Oc2cc(-c3cncnc3)ccc2S(=O)(=O)N([C@H](C)CO)C[C@H]1C,-3
CCC(=O)N(C)C[C@H]1Oc2ncc(-c3cccc(OC)c3)cc2C(=O)N([C@@H](C)CO)C[C@@H]1C,2
C[C@@H]1CN([C@@H](C)CO)C(=O)c2cc(-c3cccc(C(=O)N(C)C)c3)cnc2O[C@@H]1CN(C)C(=O)Cc1ccccn1,0
CC(=O)N1[C@H](CN(C(=O)c2ccc(F)cc2)C(C)C)[C@H](c2ccccc2)[C@@H]1CO,67*
C[C@@H]1CN([C@@H](C)CO)S(=O)(=O)c2ccc(Br)cc2O[C@H]1CN(C)S(=O)(=O)c1cccc(F)c1,-1
CCCNC(=O)N(C)C[C@@H]1Oc2ncc(C#CCC3CCCC3)cc2C(=O)N([C@H](C)CO)C[C@@H]1C,7
CC(=O)N(C)C[C@@H]1Oc2cc(C#CC3(O)CCCC3)ccc2S(=O)(=O)N([C@H](C)CO)C[C@@H]1C,5
C[C@H](CO)N1C[C@H](C)[C@H](CN(C)C(=O)C2CC2)Oc2cc(C#CC3CC3)ccc2S1(=O)=O,-25
Cc1ccc(-n2ncc(C(=O)Nc3cc(Cl)ccc3C)c2C2CCNCC2)cc1C,36*
C[C@H]1CN([C@@H](C)CO)C(=O)c2cc(/C=C/c3ccccc3)cnc2O[C@@H]1CN(C)C(=O)c1cccnc1,2
C[C@H](CO)N1C[C@H](C)[C@@H](CN(C)C(=O)c2ccncc2)Oc2cc(C#C[C@@H](C)O)ccc2S1(=O)=O,-7
C[C@@H]1CN([C@H](C)CO)C(=O)c2cc(C#CC3(O)CCCC3)cnc2O[C@@H]1CN(C)C(=O)CN(C)C,6
Cc1ccc(NC(=O)c2nc(C)n(-c3ccc([N+](=O)[O-])cc3)n2)cc1,43*
COc1ccccc1-c1cnc2c(c1)C(=O)N([C@@H](C)CO)C[C@@H](C)[C@H](CN(C)Cc1ccccc1)O2,-1
COc1ccc(C#Cc2cnc3c(c2)C(=O)N([C@H](C)CO)C[C@H](C)[C@@H](CN(C)CC2CCCC2)O3)cc1,1

# Screening data deposited in PubChem BioAssay by Broad Institute.
